We go through 100 compounds from PubChem BioAssay AID431 (Sanford-Burnham Center for Chemical Genomics, 2006).

The structures appear in SMILES notation. In all, about 63,000 compounds went through this assay and about 1,100 (1.7%) were called active. This excerpt belongs to a sample that is enriched for actives. Measured potencies and affinities stand elsewhere. Values without a mark were called inactive.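 How the source made its calls: active means compounds whose percent cytotoxicity in the single-dose primary screen, scaled between solvent and toxic-drug controls, exceeds 50; inactive means the rest.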

This assay is described as follows: cytotoxicity in KRAS-transformed pancreatic duct cells, primary screen, cell-based, fluorescence, HTS (AID 431).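 Further: 0% = DMSO solvent wells and 100% = doxorubicin-treated wells.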 The note with it: HPDE-C7K KRASV12 cells, Alamar Blue viability, 48 h; at 10 µM; stronger effect = higher value. For orientation: Alamar Blue is a resazurin reagent that responds to reducing activity.
With `Cc1ccc(Cl)cc1NC(=O)c1ocnc1C`, the cytotoxicity is 0.3%.

Regarding `Cc1cc(N2CCN(C(=O)c3ccco3)CC2)n2nc(C)c(-c3ccccc3)c2n1`, the cytotoxicity was 13.2%.

In the case of `O=C(COC(=O)C(O)c1ccccc1)NC12CC3CC(CC(C3)C1)C2` (stereo not given), the cytotoxicity is -12.9%.

For `Cn1c(CNC(=O)Cc2ccc3c(c2)OCO3)nnc1SCc1ccccc1`, the cytotoxicity is -39.1%.

`COc1ccc(C(=O)CCN2CCCCCC2)cc1`: the cytotoxicity is -7.8%.

Turning to `O=C(c1ccco1)N1C2C=CC(C2)C1(C(F)(F)F)C(F)(F)F` (stereo not given), the cytotoxicity was 0.4%.

With `CCc1cc(C(=O)COc2ccccc2F)c(O)cc1O`, the cytotoxicity is -13.8%.

As to `O=C(/C=C/c1ccccc1)c1ccccc1`, the cytotoxicity was 56.5% (active).

As for `COCCNC(=O)CN1CCOc2ccccc21`, the cytotoxicity was -4.3%.

Consider `Cc1ccc2c(c1)c1ncnc(N3CCN(c4ccccc4)CC3)c1n2C`, for which the cytotoxicity is 9.4%.

`CCOC(=O)/C=C1\NC(C)(C)Cc2cc(OC)c(O)cc21`: the cytotoxicity is 5.5%.

As for `CCOc1ccc(/C(O)=C2\C(=O)C(=O)N(CCN(C)C)C2c2cc(OC)ccc2OC)cc1Cl` (stereo not given), the cytotoxicity is -1.7%.

On to `CS(=O)(=O)N(CC(=O)N1CCC(C(N)=O)CC1)c1ccc(Oc2ccccc2)cc1`, for which the cytotoxicity was 4.5%.

As for `CN1CCN(c2nc(N3CCN(CCO)CC3)nc3ccccc23)CC1`, the cytotoxicity is 8.2%.

As for `CCCCc1c(C)nc(N)[nH]c1=O`, the cytotoxicity is 1.6%.

As to `CCOC(=O)C1=C(N)n2c(s/c(=C\c3cccnc3)c2=O)=C(C(=O)OCC)C1c1cccnc1` (stereo not given), the cytotoxicity is -18.8%.

Take `O=C(OCc1ccccc1Cl)c1ccc(-n2cnnc2)cc1`: the cytotoxicity is -8%.

Regarding `Nc1ccc(N2CCCCC2)cc1N1CCCCC1`, the cytotoxicity is 34.3%.

Take `CCCn1c(=C(C#N)C#N)s/c(=C2\C=Cc3ccccc3N2CC)c1=O`: the cytotoxicity is 6%.

In the case of `C/C=C/c1ccc(Oc2nnnn2-c2ccc(C(N)=O)cc2)c(OC)c1`, the cytotoxicity is 1%.

`Cc1nc2ccccc2c(=O)n1/N=C/c1c(O)ccc2oc3c(c12)CCCC3`: the cytotoxicity was 72.1% (active).

On to `COc1ccc(/C(O)=C2\C(=O)C(=O)N(c3cc(C)on3)C2c2ccccc2OC)cc1` (stereo not given), for which the cytotoxicity is 9.4%.

For the compound `O=C(COC(=O)c1cc(S(=O)(=O)N2CCOCC2)ccc1O)NCC1CCCO1` (stereo not given), the cytotoxicity was 55.2% (active).

Take `O=C1CC(N2CCN(c3nc4ccccc4s3)CC2)C(=O)N1Cc1cccs1` (stereo not given): the cytotoxicity was 5.6%.

Consider `Cc1ccc(S(=O)(=O)NCCC(=O)Nc2nnc(C3CC3)s2)cc1C`, for which the cytotoxicity was 5.5%.

For the compound `O=C(NC1CCCc2ccccc21)C1CCC(CNc2c(N3CCOCC3)c(=O)c2=O)CC1` (stereo not given), the cytotoxicity was -5%.

Turning to `Cc1c(-c2nc(N)nc(Nc3ccccc3F)n2)oc2ccccc12`, the cytotoxicity was 14.6%.

As for `O=c1[nH]c(NCCCO)nc2c1C1(CCCC1)Cc1ccccc1-2`, the cytotoxicity is 26.4%.

Turning to `Cc1cc(C2N=C(N)Nc3nc4ccccc4n32)c(C)n1-c1ccccc1Cl` (stereo not given), the cytotoxicity was 5.7%.

In the case of `COc1ccc(-c2c(C)oc3c(CN4CCN(C)CC4)c(O)ccc3c2=O)cc1`, the cytotoxicity was -6.1%.

For the compound `O=C(CSc1nnc(-c2ccc(S(=O)(=O)N3CCCC3)cc2)o1)NCc1ccco1`, the cytotoxicity is -15.4%.

`COc1cccc(C2CC(c3ccc(C)cc3)Nc3nc(N)nn32)c1` (stereo not given): the cytotoxicity was 1.4%.

For `OC[C@H]1O[C@@H](n2cnc3c(NC4CCCC4)ncnc32)[C@H](O)[C@@H]1O`, the cytotoxicity was 3.7%.

`COC(=O)CN(c1ccc(F)cc1)S(=O)(=O)c1ccccc1`: the cytotoxicity is -5.6%.

Take `Cc1c(-c2nc(N)nc(Nc3ccc(F)cc3)n2)oc2ccccc12`: the cytotoxicity was 12%.

Consider `O=C(NCc1ccc2c(c1)OCO2)c1cnc2n(c1=O)CCS2`, for which the cytotoxicity was 11.4%.

As to `CCCC(=O)Nc1sc2c(c1C#N)CCCC2`, the cytotoxicity was 1.4%.

Consider `C=CCn1c(=O)c(C#N)cc2c(=O)n3ccccc3nc21`, for which the cytotoxicity is 4.5%.

With `COc1cccc(NS(=O)(=O)c2ccc3[nH]cc(C(=O)NCCN4CCOCC4)c(=O)c3c2)c1`, the cytotoxicity was -12.6%.

On to `O=S(=O)(c1ccc(N2CCOCC2)cc1)N1CCOCC1`, for which the cytotoxicity is -6.3%.

Take `COc1ccc2c(C)nc(Nc3nc(C)cc(C)n3)nc2c1`: the cytotoxicity was -1%.

For the compound `Brc1ccc(C2=Nn3c(nnc3-c3n[nH]c4c3CCC4)SC2)cc1`, the cytotoxicity was 53.5% (active).

Turning to `O=C(CN1CCN(C(=O)c2ccco2)CC1)Nc1ccccc1-c1ccccc1`, the cytotoxicity is 3%.

As to `CC(=O)C1=C(O)C(=O)N(Cc2ccco2)C1c1ccc(F)cc1` (stereo not given), the cytotoxicity was 8.7%.

For `Nc1nonc1C(=O)NCCNC(=O)c1ccccc1F`, the cytotoxicity is 2.3%.

In the case of `CC(C)OCCCNC(=O)CN1CCN(Cc2ccccc2Cl)C1=O`, the cytotoxicity is -6.4%.

Regarding `Cc1noc(C)c1COC(=O)c1ccc2c(c1)OCCO2`, the cytotoxicity is 4.7%.

In the case of `COc1ccc(-c2cc(-c3cc(F)ccc3O)[nH]n2)cc1OC`, the cytotoxicity is 8.8%.

For the compound `Cc1c(C(=O)OC2CCCCC2)[nH]c2c1C(=O)CC(C)(C)C2`, the cytotoxicity was 3.6%.

`Cn1cc(C(=O)NC2CCCCCCC2)c(=O)c2cc(S(=O)(=O)N3CCCC3)ccc21`: the cytotoxicity was -3.8%.

`O=C(CSc1nc(-c2ccccc2)cc(=O)[nH]1)N1CCOCC1`: the cytotoxicity was 8.9%.

`OCCNCc1ccc(OC2CCCC2)cc1`: the cytotoxicity is 5.4%.

Regarding `CC(Oc1ccc(Cl)cc1Cl)c1nc(-c2ccc(NC(=O)c3cccnc3)cc2)no1` (stereo not given), the cytotoxicity is 59.3% (active).

On to `C1CCN(c2nc(N3CCCCC3)nc(N3CCNCC3)n2)CC1`, for which the cytotoxicity was 11.6%.

Consider `CC(=O)Nc1ccc(S(=O)(=O)c2ccc(N)cc2)cc1`, for which the cytotoxicity was -14.7%.

With `Cc1ccc(CNc2ccc3c(c2)OCO3)c(C)c1`, the cytotoxicity is 64.8% (active).

Turning to `OC(COCc1cccs1)CN1CCN(c2ccccn2)CC1` (stereo not given), the cytotoxicity was 2.8%.

For the compound `CCOC(=O)C1CCN(c2c(NCCN3CCCCC3C)c(=O)c2=O)CC1` (stereo not given), the cytotoxicity was 2.6%.

In the case of `Cc1ccc(C(C)NC(=O)c2c(C)noc2C)cc1C` (stereo not given), the cytotoxicity is -2.1%.

Regarding `c1ccc(-c2nc(N3CCCCCC3)nc(-n3ccnc3)n2)cc1`, the cytotoxicity is -10.1%.

Consider `COc1ccc(-c2nc3c(c(SCC(=O)N4CCOCC4)n2)COC(C)(C)C3)cc1`, for which the cytotoxicity was 52.7% (active).

On to `CCOc1ccccc1OCC(=O)Nc1ccc(S(=O)(=O)N(C)C)cc1`, for which the cytotoxicity was 3.1%.

As to `O=C(Nc1ccc2oc(-c3cccnc3)nc2c1)c1cccnc1`, the cytotoxicity is 3.2%.

As to `COc1cc(Br)cc(CN2CCN(C=O)CC2)c1O`, the cytotoxicity is -2.1%.

Consider `O=C(O)Cn1cccc1C(=O)c1ccccc1`, for which the cytotoxicity was -0.1%.

On to `CCOC(=O)c1c(CN2CCCCC2)n(C)c2cc(Br)c(OC)cc12`, for which the cytotoxicity was 16.9%.

With `N#Cc1c(/N=C/c2ccco2)oc(-c2ccccc2)c1-c1ccccc1`, the cytotoxicity was 78.7% (active).

Regarding `COc1cccc(C(=O)N(CN2CCCC2=O)c2cccc(Cl)c2)c1`, the cytotoxicity is -17.4%.

For `Cc1ccc2nc(NCCO)nc(-c3ccccc3)c2c1`, the cytotoxicity is 16.3%.

For the compound `Cc1cc2n(n1)C(c1ccccc1Cl)Nc1ccccc1-2` (stereo not given), the cytotoxicity is 18.6%.

With `O=C(COc1ccccc1)Nc1nnc(-c2ccccc2)o1`, the cytotoxicity was -10.7%.

For the compound `CC(=O)C1=C(C)NC(SCC(=O)c2ccc(Cl)cc2)=C(C#N)C1c1ccco1` (stereo not given), the cytotoxicity was 50.5% (active).

As to `COc1ccc(-c2onc3ccc(Cl)cc23)cc1OC`, the cytotoxicity was 4.4%.

Consider `CCOc1ccc(N(CC(=O)NC2CCCC2)S(=O)(=O)c2c(C)noc2C)cc1`, for which the cytotoxicity was 4.7%.

On to `N#CC1=C(N)SC(N)=C(C#N)C1CCC1CCCCC1`, for which the cytotoxicity is 35.2%.

`COc1ccc(OC(=O)c2cc3ccccc3o2)cc1`: the cytotoxicity was 12.8%.

On to `COc1ccc(CCNc2nc(-c3sc(N)nc3C)cs2)cc1OC`, for which the cytotoxicity was 16.4%.

For `Cc1ccc(CNC(=O)CCS(=O)(=O)c2ccc(Br)s2)o1`, the cytotoxicity was -4.2%.

With `Cc1ccc(SCc2[nH]nc3c2C(c2ccc(C)o2)C(C#N)=C(N)O3)cc1` (stereo not given), the cytotoxicity is 10.8%.

Turning to `Cc1c(NCc2nc3ccccc3[nH]2)c(=O)n(-c2ccccc2)n1C`, the cytotoxicity was -7.6%.

As for `O=S(=O)(NCc1cn2ccsc2n1)c1ccc2c(c1)OCCO2`, the cytotoxicity is 4.2%.

In the case of `O=C(NCc1ccco1)N1c2ccccc2Sc2ccccc21`, the cytotoxicity is 7.5%.

For `CCC(NC(=O)OC(C)(C)C)C(=O)Oc1ccc2c3c(c(=O)oc2c1)CCC3` (stereo not given), the cytotoxicity was -7.2%.

As to `CC1CCCC(C)N1C(=O)Cn1c(=O)sc2ccccc21` (stereo not given), the cytotoxicity was 0.8%.

Turning to `Cc1cc(C)c(C#N)c(SCC(=O)CC(=O)OC(C)C)n1`, the cytotoxicity is 29.7%.

For `O=C1c2oc3ccc(F)cc3c(=O)c2C(c2ccc(F)cc2)N1CCCN1CCOCC1` (stereo not given), the cytotoxicity was -15.7%.

Consider `O=C(CSc1nnc(CCc2nc3ccccc3[nH]2)n1-c1ccccc1)NCc1ccco1`, for which the cytotoxicity was -22.8%.

On to `COc1ccc(CCNC(=O)c2c(O)c3cccc4c3n(c2=O)CC4)cc1OC`, for which the cytotoxicity was 3.1%.

Take `CN(Cc1cc2ccccc2[nH]c1=O)S(=O)(=O)c1ccccc1`: the cytotoxicity was -6.2%.

In the case of `CCOc1ccc(C(=O)Nc2cccc(-c3nc4cccnc4o3)c2)cc1Cl`, the cytotoxicity is 56% (active).

`O=C(C1=C(O)C(=O)N(CCN2CCOCC2)C1c1ccccc1)c1cccs1` (stereo not given): the cytotoxicity is -12.1%.

For the compound `Cc1c(NC(=O)c2ccccc2N)cccc1C(=O)O`, the cytotoxicity is 6.3%.

For the compound `O=C(c1cc(-c2cccs2)on1)N1CCN(c2ccc(F)cc2)CC1`, the cytotoxicity is 13.6%.

For the compound `OCCSc1nc(-c2cccnc2)nc2ccccc12`, the cytotoxicity was 2.2%.

For `CCOc1ccc(NC(=O)CN2CCN(CC(=O)Nc3ccc4c(c3)OCCO4)CC2)cc1`, the cytotoxicity was -5.7%.

For `Cc1[nH]n2c(=O)cc(C(C)C)nc2c1-c1ccccc1`, the cytotoxicity is 28.7%.

Turning to `CCCNC1=C(C)C(=O)CC1`, the cytotoxicity was 15.5%.

For `CN1Cc2cc(C(=O)c3cc(Cl)cc(CSc4ncccn4)c3O)cnc2NC1=O`, the cytotoxicity was 66.2% (active).

As to `Cc1cc(NCCN2CCOCC2)n2ncc(-c3ccc(Cl)cc3)c2n1`, the cytotoxicity is 17%.

On to `CCOC(=O)c1c(C)noc1CP(=O)(c1ccccc1)c1ccccc1`, for which the cytotoxicity was 2.6%.
